# Measurements reported in PubChem BioAssay (NCATS).
# Inconclusive results are not listed. Calls of active or inactive are those of the source. Calls come from the whole dose curve; as a rule, active = well fitted inhibition curve with a large enough effect; inconclusive = small, poorly fitted or top-dose-only effect; inactive = flat fitted curve, though single readings scatter.
# Target: Dual specificity protein kinase CLK4 (Homo sapiens) (UniProt Q9HAZ1)
# Test: qHTS Assay for Inhibitors of CDC-like Kinase 4 (ADP-FP Assay) (AID 1795); note: nearly all actives have a fitted effect of over 60% in size;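 for activity change, negative = inhibition: recombinant human CLK4 phosphorylating RS repeat peptide at 1 µM ATP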
# Details: Transcreener ADP fluorescence polarization; series mostly up to 50 µM; activity change, negative = inhibition: at the top concentration
# Procedure: NIH Molecular Libraries Probe Production Centers Network [MLPCN] NIH Chemical Genomics Center [NCGC] MLPCN Grant: 1R03MH084827-01 Assay Submitter (PI): Tom Misteli NCGC Assay Overview: Clk4 (Invitrogen cat # PV3839) was assayed using ATP and the RS repeat peptide (AnaSpec cat # 61722) as substrates using Transcreener (trade mark), a competitive fluorescence polarization (FP) assay. For the present assay, we used the Orange TranscreenerTM ADP2 (BellBrooks Labs, Madison, Wis) detection system to monitor ADP production in the kinase reaction. […] This allows the ADP tracer to freely rotate leading to a decrease in the observed FP value. The amount of ADP produced can then be calculated using a calibration curve. The positive control for the assay was TG003 (Sigma-Aldrich, cat # 300801-52-9) which is a Clk4 inhibitor [2].
# NCGC Assay Protocol Summary: Two uL/well of substrate-buffer solution (100 uM RS peptide, 1 uM ATP, 25 mM Tris pH7.5, 10 mM MgCl2, 0.5 mM EGTA, 2.5 mM DTT, 0.01% Triton X-100 final concentration) was dispensed into 1,536-well assay plates (Greiner, solid black medium-binding plates) with Aurora Discovery BioRAPTR Flying Reagent Dispenser (FRD; Beckton-Dickenson). Using a Kalypsys pin tool equipped with a 1,536-pin tool, 23 nL of compound solution was transferred to the assay plate. Two uL/well Clk4-buffer solution (6.25 nM Clk4, 25 mM Tris pH 7.5, 10 mM MgCl2, 0.5 mM EGTA, 2.5 mM DTT, 0.01% Triton X-100, final concentration) was then added using the FRD yielding a total kinase reaction volume of 4 uL/ well. Then 4 uL/well of detection mixture (4 nM orange fluorescent tracer, 1 ug/mL ADP antibody, final concentration) was then added after an hour and the polarization signal was measured using the EnVision plate reader (PerkinElmer, Waltham, MA) after 30 min of room temperature incubation using the following filters and program settings: BODIPY TMR FP dual Enh mirror (barcode 682); BODIPY-TMR 531 (barcode 105) excitation; BODIPY-TMR FP P/S polarized 595 nm filters (barcodes 210 and 211, respectively); 100% light; 150 flashes; 1.35 G-factor; Detector gains were 685 for the 1st detector; 630 for the 2nd detector.
# % is set by controls: 0 for no effect and ±100 for the full control effect; potency is the fitted concentration of half-maximal effect.
# Chain of Dual specificity protein kinase CLK4 (Homo sapiens) (Q9HAZ1 whole entry, looked up): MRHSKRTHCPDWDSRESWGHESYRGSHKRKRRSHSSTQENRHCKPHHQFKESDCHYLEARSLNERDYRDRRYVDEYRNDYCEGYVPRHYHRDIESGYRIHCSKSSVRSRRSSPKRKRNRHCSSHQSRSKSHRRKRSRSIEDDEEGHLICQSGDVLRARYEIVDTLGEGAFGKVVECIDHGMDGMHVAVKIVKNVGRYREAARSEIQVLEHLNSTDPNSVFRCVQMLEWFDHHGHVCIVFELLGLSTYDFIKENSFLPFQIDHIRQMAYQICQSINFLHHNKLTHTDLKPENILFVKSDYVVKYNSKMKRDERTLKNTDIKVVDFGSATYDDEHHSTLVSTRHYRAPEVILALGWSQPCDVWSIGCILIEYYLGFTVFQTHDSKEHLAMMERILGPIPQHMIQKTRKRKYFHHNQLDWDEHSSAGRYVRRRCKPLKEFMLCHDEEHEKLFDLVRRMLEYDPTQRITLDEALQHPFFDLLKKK
SMILES,"activity change, negative = inhibition",Potency
CCNc1ncc2nc(-c3cn(C)c4ccccc34)c(=O)n(Cc3cccc(OC)c3)c2n1,10.7% (inactive),
CN1CCN(c2ncc3nc(-c4cccs4)c(=O)n(CCC#N)c3n2)CC1,-1.84% (inactive),
COc1ccccc1-c1cncnc1NCCNC(C)=O,7.35% (inactive),
COc1ccccc1-c1cc(NCc2ccccc2)ncn1,-21.6% (inactive),
COc1ncc2nc(-c3cc(F)cc(F)c3)c(=O)n(C)c2n1,6.74% (inactive),
O=c1c(-c2cccs2)nc2cnc(N3CCOCC3)nc2n1Cc1cccs1,5.59% (inactive),
COCCn1c(=O)c(C)nc2cnc(Oc3ccccc3)nc21,10.3% (inactive),
CN(C)Cc1ccccc1-c1cncnc1Nc1ccncc1,-22.5% (inactive),
COCCn1c(=O)cnc2cnc(OC)nc21,5.05% (inactive),
Cn1c(=O)c(-c2ccc(Cl)cc2)nc2cnc(Oc3cccc(Cl)c3)nc21,-11% (inactive),
Cc1nc2cnc(N3CCOCC3)nc2n(C)c1=O,-1.3% (inactive),
COCCn1c(=O)c(-c2ccc(F)cc2)nc2cnc(OC)nc21,2.76% (inactive),
CC(=O)NCCNc1ncncc1-c1ccccc1C,9.34% (inactive),
O=c1c(-c2cccs2)nc2cncnc2n1Cc1ccccc1,3.51% (inactive),
COc1ccc(CNc2cc(-c3ccoc3)ncn2)c(OC)c1,12.8% (inactive),
CN1CCN(c2nc(-c3ccc4c(c3)OCO4)nc3ccccc23)CC1,,14.1 µM (active)
CN1CCN(c2ncc3nc(-c4ccc(Cl)cc4)c(=O)n(Cc4cccs4)c3n2)CC1,5.74% (inactive),
Cn1c(=O)c(-c2ccc(Cl)cc2)nc2cnc(N3CCOCC3)nc21,8.27% (inactive),
COCCNc1ncnc2ccc(-c3ccc(C(=O)N(C)C)cc3)cc12,-1.91% (inactive),
COCCNc1ncnc2ccc(-c3ccccc3C)cc12,,11.2 µM (active)

SMILES,"activity change, negative = inhibition",Potency
O=c1c(-c2cccs2)nc2cnc(N3CCOCC3)nc2n1Cc1ccc(F)cc1,20.3% (inactive),
O=c1c(-c2cc(F)cc(F)c2)nc2cnc(N3CCNCC3)nc2n1C1CC1,-5.59% (inactive),
COc1ccc(-n2c(=O)cnc3cnc(N4CCN(C)CC4)nc32)cc1,-25.2% (inactive),
COc1ccc(-c2nc3cnc(N4CCN(C)CC4)nc3n(Cc3cccs3)c2=O)cc1,8.35% (inactive),
COc1cccc(Cn2c(=O)c(-c3cc(F)cc(F)c3)nc3cnc(N4CCN(C)CC4)nc32)c1,4.78% (inactive),
CN(C)C(=O)c1ccc(-c2cncnc2NC2CCNCC2)cc1,4.44% (inactive),
Cc1cnc(CNc2ccnc(-c3ccccc3CN(C)C)n2)cn1,6.58% (inactive),
CC(=O)NCCNc1ncnc2ccc(-c3cccc(NS(C)(=O)=O)c3)cc12,,8.91 µM (active)
Cc1cnc(CNc2ncnc3ccc(-c4c(C)noc4C)cc23)cn1,,3.55 µM (active)
COc1cccc(-c2ccc3ncnc(NCc4cccnc4)c3c2)c1,,1.58 µM (active)
CN(C)c1ncnc2ccc(-c3ccoc3)cc12,,0.178 µM (active)
CN(C)c1ncc2nc(-c3cn(C)c4ccccc34)c(=O)n(C[C@H]3CCCO3)c2n1,5.67% (inactive),
Fc1ccc(Nc2ncncc2-c2ccccc2C(F)(F)F)cc1,-0.613% (inactive),
COCCNc1ncnc2ccc(-c3cccc(OC)c3)cc12,,0.501 µM (active)
CN(C)c1ncc2ncc(=O)n(CCc3ccccc3)c2n1,,5.01 µM (active)
CN(C)c1ncc2nc(-c3cccs3)c(=O)n(C[C@H]3CCCO3)c2n1,7.58% (inactive),
CN1CCN(c2ncc3nc(-c4cc(F)cc(F)c4)c(=O)n(C4CC4)c3n2)CC1,-3.59% (inactive),
O=c1c(-c2cccs2)nc2cnc(N3CCOCC3)nc2n1-c1ccccc1,7.96% (inactive),
O=c1c(-c2cc(F)cc(F)c2)nc2cnc(N3CCOCC3)nc2n1C[C@H]1CCCO1,9.95% (inactive),
CCNc1ncc2nc(-c3ccc(OC)cc3)c(=O)n(C[C@H]3CCCO3)c2n1,7.1% (inactive),
